This passage reports growth inhibition results from PubChem BioAssay (NCI).

Assay [1] can be described thus: NCI Yeast Anticancer Drug Screen. Data for the rad50 strain (AID 155).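 Further: 0% = growth of vehicle-only cultures of the same strain.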 As to conditions: S. cerevisiae rad50 strain growth inhibition, active compounds read high. In outline:
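Inhibition values express reduced yeast growth in compound-treated cultures relative to vehicle-treated controls.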

A short description of assay [2]: NCI Yeast Anticancer Drug Screen. Data for the mec2-1 strain (AID 157). The conditions noted are these: S. cerevisiae mec2-1 strain, active compounds read high. In outline: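 Mutant yeast (mec2-1) grown with compound; growth inhibition relative to vehicle control reported.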
The nature of assay [3]: NCI Yeast Anticancer Drug Screen. Data for the sgs1 mgt1 strain (AID 161).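 Further: 0% = growth of cultures given vehicle only.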 The conditions noted are these: S. cerevisiae sgs1 mgt1 strain, active compounds read high. In outline: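 Growth of a repair-deficient yeast mutant was monitored after compound treatment and expressed as inhibition relative to vehicle-treated cultures.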
The nature of assay [4]: NCI Yeast Anticancer Drug Screen. Data for the cln2 rad14 strain (AID 165).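 Further: 0% = growth equal to vehicle treated cultures.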 The conditions noted are these: S. cerevisiae cln2 rad14 strain, active compounds read high. In outline: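 Readout is yeast growth inhibition versus vehicle-treated controls, using a strain with cln2 and rad14 alterations exposed to compound.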
A short description of assay [5]: NCI Yeast Anticancer Drug Screen. Data for the bub3 strain (AID 167). As to conditions: S. cerevisiae bub3 mutant strain, active compounds read high. In outline:
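Steps: expose the mutant yeast strain to compound; grow alongside vehicle-treated cultures; measure growth; express inhibition against the vehicle cultures.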

Assay [6] is described as follows: NCI Yeast Anticancer Drug Screen. Data for the mlh1 rad18 strain (AID 175). The conditions noted are these: S. cerevisiae mlh1 rad18 strain growth inhibition, active compounds read high. In outline: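 Genetically defined yeast (DNA repair-deficient) exposed to compounds; growth inhibition determined relative to vehicle.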
[7] abbreviates: at 5.0 µM (retest, dose inferred, filed as 0.5).
The mark [8] stands for this setting: at 50.0 µM (retest, dose inferred, filed as 5.0).

The structures appear in SMILES notation. This is part of a sample that, as a whole, favours compounds with a hit. Of some 79,000 tested, about 15% had one in any assay. Values without a mark were called inactive. Calls of active or inactive are those of the source. No stated cut-off is given here; in the data, active means growth inhibition above about 70%; inactive means the rest.

For `O=C1SCCN1/N=C/c1ccc([N+](=O)[O-])o1`, the growth inhibition in assay [1] (setting [7]) is 30%; in assay [1] (setting [8]), 85% (active); in assay [1] (at 50.0 µM), 85.8% (active); in assay [2] (setting [7]) it was 13%; in assay [2] (setting [8]), 82% (active); in assay [2] (at 50.0 µM), 65.3%. Besides, the growth inhibition is 34% in assay [3] (setting [7]); 92% (active) in assay [3] (setting [8]); 93.3% (active) in assay [3] (at 50.0 µM); 2% in assay [4] (setting [7]); 68% in assay [4] (setting [8]); 50.7% in assay [4] (at 50.0 µM). In addition, the growth inhibition in assay [5] (setting [7]) was 10%; in assay [5] (setting [8]) it was 80% (active); in assay [5] (at 50.0 µM), 64.6%.
For the compound `CC(C)(C)CC(C)(C)c1ccc(O)c(O)c1`, the growth inhibition in assay [1] (setting [7]) was 96% (active); in assay [1] (setting [8]), 99% (active); in assay [1] (at 50.0 µM) it was 93.3% (active); in assay [2] (setting [7]) it was 100% (active); in assay [2] (setting [8]), 99% (active); in assay [2] (at 50.0 µM), 94.2% (active). Also, the growth inhibition was 98% (active) in assay [3] (setting [7]); 99% (active) in assay [3] (setting [8]); 94.5% (active) in assay [3] (at 50.0 µM); 55% in assay [4] (setting [7]); 99% (active) in assay [4] (setting [8]); 92.3% (active) in assay [4] (at 50.0 µM). Also, the growth inhibition in assay [5] (setting [7]) was 86% (active); in assay [5] (setting [8]), 98% (active); in assay [5] (at 50.0 µM) it was 93.3% (active); in assay [6] (setting [7]), 100% (active); in assay [6] (setting [8]) it was 99% (active); in assay [6] (at 50.0 µM), 93.2% (active).
For `O=[N+]([O-])c1cc(CN(CCO)CCO)c(O)c2ncccc12`, the growth inhibition in assay [1] (setting [7]) is 99% (active); in assay [1] (setting [8]) it was 99% (active); in assay [1] (at 50.0 µM) it was 99.1% (active); in assay [2] (setting [7]), 98% (active); in assay [2] (setting [8]) it was 100% (active); in assay [2] (at 50.0 µM) it was 94% (active). For the same compound, the growth inhibition is 96% (active) in assay [3] (setting [7]); 100% (active) in assay [3] (setting [8]); 99% (active) in assay [3] (at 50.0 µM); 97% (active) in assay [4] (setting [7]); 99% (active) in assay [4] (setting [8]); 91.3% (active) in assay [4] (at 50.0 µM). For the same compound, the growth inhibition was 95% (active) in assay [5] (setting [7]), 99% (active) in assay [5] (setting [8]) and 95.7% (active) in assay [5] (at 50.0 µM).
For the compound `O=[N+]([O-])c1ccc(N=Nc2ccc(O)cc2O)cc1`, the growth inhibition in assay [1] (setting [7]) is 48%; in assay [1] (setting [8]), 97% (active); in assay [1] (at 50.0 µM), 98.5% (active); in assay [2] (setting [7]) it was 24%; in assay [2] (setting [8]), 98% (active); in assay [2] (at 50.0 µM), 98.9% (active). Also, the growth inhibition was 36% in assay [3] (setting [7]); 98% (active) in assay [3] (setting [8]); 98.3% (active) in assay [3] (at 50.0 µM); -1% in assay [4] (setting [7]); 97% (active) in assay [4] (setting [8]); 90.4% (active) in assay [4] (at 50.0 µM). Moreover, the growth inhibition in assay [5] (setting [7]) was 45%; in assay [5] (setting [8]), 97% (active); in assay [5] (at 50.0 µM), 98.9% (active); in assay [6] (setting [7]), 28%; in assay [6] (setting [8]), 97% (active); in assay [6] (at 50.0 µM), 97.7% (active).
As for `CCOc1ccc(-c2nc3ccc(-c4nc5ccc(N6CCN(C)CC6)cc5[nH]4)cc3[nH]2)cc1`, the growth inhibition in assay [1] (setting [7]) was 28%; in assay [1] (setting [8]), 98% (active); in assay [1] (at 50.0 µM), 88.7% (active); in assay [2] (setting [7]), 23%; in assay [2] (setting [8]), 99% (active); in assay [2] (at 50.0 µM), 92.9% (active). Moreover, the growth inhibition in assay [3] (setting [7]) is 42%; in assay [3] (setting [8]), 99% (active); in assay [3] (at 50.0 µM), 90.2% (active); in assay [4] (setting [7]), 31%; in assay [4] (setting [8]), 52%; in assay [4] (at 50.0 µM), 91.5% (active). The growth inhibition was 41% in assay [5] (setting [7]); 98% (active) in assay [5] (setting [8]); 89.1% (active) in assay [5] (at 50.0 µM); 57% in assay [6] (setting [7]); 98% (active) in assay [6] (setting [8]); 89% (active) in assay [6] (at 50.0 µM).
Take `CC(CO)(Nc1ccc([N+](=O)[O-])cc1[N+](=O)[O-])C(=O)O` (stereo not drawn): the growth inhibition is 21% in assay [1] (setting [7]); 99% (active) in assay [1] (setting [8]); 97.1% (active) in assay [1] (at 50.0 µM); 14% in assay [2] (setting [7]); 99% (active) in assay [2] (setting [8]); 99% (active) in assay [2] (at 50.0 µM). In addition, the growth inhibition is 10% in assay [3] (setting [7]); -22% in assay [3] (setting [8]); 98.1% (active) in assay [3] (at 50.0 µM); 1% in assay [4] (setting [7]); 99% (active) in assay [4] (setting [8]); 70.1% (active) in assay [4] (at 50.0 µM). In addition, the growth inhibition in assay [5] (setting [7]) is 1%; in assay [5] (setting [8]), 99% (active); in assay [5] (at 50.0 µM), 95% (active); in assay [6] (setting [7]), 6%; in assay [6] (setting [8]), 99% (active); in assay [6] (at 50.0 µM) it was 97.5% (active).
In the case of `OCc1ccccc1CC(O)(c1ccccc1)c1ccccc1`, the growth inhibition in assay [1] (setting [7]) was -7%; in assay [1] (setting [8]) it was 92% (active); in assay [1] (at 50.0 µM) it was 97.8% (active); in assay [2] (setting [7]), -8%; in assay [2] (setting [8]) it was 87% (active); in assay [2] (at 50.0 µM), 97.3% (active). Also, the growth inhibition is -7% in assay [3] (setting [7]); 94% (active) in assay [3] (setting [8]); 95.8% (active) in assay [3] (at 50.0 µM); -3% in assay [4] (setting [7]); 70% (active) in assay [4] (setting [8]); 75.5% (active) in assay [4] (at 50.0 µM). For the same compound, the growth inhibition is -19% in assay [5] (setting [7]); 11% in assay [5] (setting [8]); 88.5% (active) in assay [5] (at 50.0 µM); -20% in assay [6] (setting [7]); 90% (active) in assay [6] (setting [8]); 94.4% (active) in assay [6] (at 50.0 µM).
Take `CSc1ncccc1C(=O)[O][Sn]([c]1ccccc1)([c]1ccccc1)[c]1ccccc1`: the growth inhibition was 100% (active) in assay [1] (setting [7]); 99% (active) in assay [1] (setting [8]); 97.3% (active) in assay [1] (at 50.0 µM); 100% (active) in assay [2] (setting [7]); 99% (active) in assay [2] (setting [8]); 97.9% (active) in assay [2] (at 50.0 µM). The growth inhibition in assay [3] (setting [7]) is 100% (active); in assay [3] (setting [8]), 99% (active); in assay [3] (at 50.0 µM), 97.7% (active); in assay [4] (setting [7]), 99% (active); in assay [4] (setting [8]), 99% (active); in assay [4] (at 50.0 µM), 86.7% (active). For the same compound, the growth inhibition in assay [5] (setting [7]) is 99% (active); in assay [5] (setting [8]), 99% (active); in assay [5] (at 50.0 µM) it was 97.5% (active); in assay [6] (setting [7]), 99% (active); in assay [6] (setting [8]), 99% (active); in assay [6] (at 50.0 µM), 96.8% (active).
As to `O=[N+]([O-])c1cc2cccnc2c2ncccc12`, the growth inhibition in assay [1] (setting [7]) is -8%; in assay [1] (setting [8]), -15%; in assay [1] (at 50.0 µM) it was 63%; in assay [2] (setting [7]) it was -43%; in assay [2] (setting [8]) it was -18%; in assay [2] (at 50.0 µM), 41.1%. The growth inhibition in assay [3] (setting [7]) was -5%; in assay [3] (setting [8]) it was 20%; in assay [3] (at 50.0 µM), 81.2% (active); in assay [4] (setting [7]), -8%; in assay [4] (setting [8]), 21%; in assay [4] (at 50.0 µM) it was 62.2%. Besides, the growth inhibition is -21% in assay [5] (setting [7]), -86% in assay [5] (setting [8]) and 34.4% in assay [5] (at 50.0 µM).
As to `CN(C)CC1Cc2ccsc2C1=O` (stereo not drawn), the growth inhibition is 0% in assay [1] (setting [7]); 85% (active) in assay [1] (setting [8]); 99% (active) in assay [1] (at 50.0 µM); 5% in assay [2] (setting [7]); 75% (active) in assay [2] (setting [8]); 99.5% (active) in assay [2] (at 50.0 µM). In addition, the growth inhibition in assay [3] (setting [7]) is 3%; in assay [3] (setting [8]), 54%; in assay [3] (at 50.0 µM), 99.4% (active); in assay [4] (setting [7]) it was 1%; in assay [4] (setting [8]), 76% (active); in assay [4] (at 50.0 µM), 99.5% (active). Moreover, the figures for the growth inhibition in assay [5] (setting [7]), in assay [5] (setting [8]) and in assay [5] (at 50.0 µM) were 0%, 88% (active) and 99.3% (active), respectively.
